NALP1 yeast inh: NALP1 inflammasome inhibitors in reconstituted yeast, colorimetric, S. cerevisiae, triplicate retest | AID 2071, 2009 | 280,000 tested, 0.61% active | S. cerevisiae NALP1/ASC/caspase-1 growth, X-gal OD620, 72 h | inhibition, % at 10 µM; in the data active = inhibition mostly above about 24%, no sharp cut-off; inactive = mostly below about 32%
tim23-1 inh: growth inhibitors of tim23-1 mutant yeast, primary screen, luminescence, uHTS | 330,000 tested, 1.3% active | S. cerevisiae tim23-1 growth, BacTiter-Glo luminescence, 24 h | inhibition, % at 20 µM | AID 463212, 2010;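 active = growth inhibition of the mutant yeast at or above 50%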;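 note: temperature-sensitive mutant grown at 25 °C; plate controls were DMSO-treated mutant yeast for no effect and medium wells lacking yeast for full effect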
tim10-1 inh: growth inhibitors of tim10-1 mutant yeast, primary screen, luminescence, uHTS; S. cerevisiae tim10-1 ts strain growth, BacTiter-Glo, 24 h; inhibition, % at 20 µM; 330,000 tested, 2.2% active;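 active = inhibition of at least 40%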;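 note: mutant grown at 25 °C; 0% = DMSO wells with yeast and 100% = wells holding no yeast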
NLRP3 yeast inh: NALP3 inflammasome inhibitors in reconstituted yeast, primary screen, luminescence, uHTS; Yeast reconstituted NLRP3/ASC/caspase-1, beta-gal luminescence, 24 h; inhibition, % at 10 µM; 330,000 tested, 0.39% active; AID 2825, 2010;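 active = inhibition of 50% or more; inactive = inhibition below 50%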;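 note: plate controls were induced DMSO wells for no effect and uninduced yeast grown without galactose for full effect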
V-ATPase pHluor: regulators of yeast V-ATPase proton pumping, primary screen, pHLuorin cytosolic pH fluorescence. response, % at 10 µM. 350,000 tested, 0.37% active. S. cerevisiae; in the data active = response mostly above about 7.3%, no sharp cut-off; inactive = mostly below about 5.4%; note: actives read high
TIM10 inh: growth inhibitors of isogenic TIM10 control yeast, primary screen, counter-screen for tim10-1 yeast inhibitor project, luminescence, uHTS; S. cerevisiae TIM10 strain growth, BacTiter-Glo luminescence, 24 h; inhibition, % at 10 µM; 330,000 tested, 1.4% active; AID 463195, 2010;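 active = inhibition of 40% or more at the single tested concentration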;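 note: wild-type TIM10 isogenic control strain grown at permissive 25 °C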
tim10-1 conf: growth inhibitors of tim10-1 mutant yeast, confirmation, single concentration, luminescence, S. cerevisiae. shares compounds with tim10-1 inh. S. cerevisiae tim10-1 ts strain growth, BacTiter-Glo, 24 h. inhibition, % at 20 µM. 7,400 tested, 56% active. AID 463213, 2010;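 active = inhibition of yeast growth at or above a set limit in either of two repeat tests at 20 µM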;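 note: tim10-1 mutant grown at permissive 25 °C to find synthetic lethal compounds; 0% = DMSO yeast wells and 100% = medium wells without yeast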
tim10 confirm: growth inhibitors of wild-type TIM10 yeast, confirmation, counter-screen for tim10-1 synthetic lethality project, single concentration, luminescence, S. cerevisiae | 4,600 tested, 63% active | S. cerevisiae tim10 strain growth, BacTiter-Glo luminescence, 24 h | inhibition, % at 10 µM | shares compounds with TIM10 inh;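 active = inhibition of yeast growth at or above a set limit in either of two replicates at 10 µM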;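 note: this counterscreen used the strain with wild-type TIM10; 0% = yeast with DMSO and 100% = medium wells lacking yeast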
* = called active by the depositor; . = no result given; ! = not confirmed by another sample. Most compounds without a hit are left out; they make up all but 4.2% or so of the library.

SMILES	NALP1 yeast inh	tim23-1 inh	tim10-1 inh	NLRP3 yeast inh	V-ATPase pHluor	TIM10 inh	tim10-1 conf	others
COc1ccc(NP(=O)(Oc2ccccc2OC)Oc2ccccc2OC)cc1	22	33	41*	13	-1	9	14
Cc1c(N=Cc2c(O)n(CCc3ccc(F)cc3)c(=O)[nH]c2=O)c(=O)n(-c2ccccc2)n1C	1	11	12	20	-2	17	.
Nc1c(C(=O)NCC2CCCO2)c2nc3ccccc3nc2n1Cc1ccco1 (stereo not drawn)	17	14	0	21	-1	0	.
CN(C)c1ccc(C(=O)c2ccc(N(C)C)cc2)cc1	-10	40	40*	14	4	48*	20	tim10 confirm=21
COC(=O)C1=C(c2ccc3ccccc3c2)C[C@@H]2CC[C@H]1N2C(=O)NC1CCCCC1	.	43	22	10	2	26	.
CN1CC(C(=O)c2cccc(C(F)(F)F)c2)C(c2ccc(Cl)cc2)C1 (stereo not drawn)	12	18	41*	22	0	8	28
COCCNC(=O)CN1C(=O)C(C)N=C(c2ccccc2)c2cc(Cl)ccc21 (stereo not drawn)	15	34	41*	8	2	12	7
CC(=NCc1ccco1)c1c(O)n(-c2ccc(Cl)cc2)c(=O)[nH]c1=O	-4	17	14	14	-3	20	.
COCCCn1c(-c2ccc(OC)cc2)cc(C(=O)NC2CCCCCCC2)c1C	35	39	54*	19	2	41*	42*	tim10 confirm=-21
N#Cc1ccc(C(=O)N2Cc3cnnn3-c3ccccc3C2C#N)cc1 (stereo not drawn)	.	.	.	.	-1	.	.
COC(=O)C1CN(C#N)N(c2ccc(Cl)cc2)C12c1ccccc1-c1ccccc12 (stereo not drawn)	13	40	58*	10	2	37	42*
Oc1ccc(C2NCc3ccccc3-n3cccc32)cc1Cl (stereo not drawn)	27	24	44*!	32	-1	19	34*
O=C1NC(=O)C(CCc2ccncc2)(CCc2ccncc2)C(=O)N1Cc1ccc(F)cc1	0	-5	8	11	3	2	.
C#CCNc1ccncc1S(=O)(=O)NC(=O)NC(C)C	-4	3	-3	6	-2	-13	.
CC(C)(O)C(=O)Nc1ccc([N+](=O)[O-])c(C(F)(F)F)c1	.	15	13	3	-3	7	.
C=CCN1C(=O)c2ccccc2Sc2ccc(C(=O)N3CCC4(CC3)OCCO4)cc21	-14	12	20	6	3	19	.
COc1ccccc1OP(=O)(Nc1ccc(Br)cc1)Oc1ccccc1OC	2	15	8	28	-3	14	.
O=c1c2ccccc2nc(-c2ccccc2)n1-c1ccccc1	5	27	23	6	2	22	.
O=C1c2ccccc2C(=O)N1Cc1nc2ccccc2c(=O)n1-c1cccnc1	-10	14	28	12	2	13	.
O=C(COc1ccc2ccccc2c1)N1CCN(Cc2c[nH]c3ccccc23)CC1	40	12	50*	-6	1	31	30
COC(=O)C1=C(c2cccc(OC)c2OC)C[C@@H]2CC[C@H]1N2C(=O)NCCNC(C)=O	.	7	4	-1	2	6	.
COC(=O)C1=C(c2c(C)noc2C)C[C@@H]2CC[C@H]1N2C(=O)NCCO	.	4	5	6	3	-5	.
CCOC(=O)C1(CCc2ccccc2)CCN(Cc2cccc3c2OCO3)CC1	-3	14	40*	24	0	-4	14
C[C@H]1[C@@H](OS(=O)(=O)O)C[C@@H]2C[C@H]([C@@H](O)c3cc(=O)[nH]c(=O)[nH]3)NC3=NC[C@H]1N32	.	.	.	.	4	.	.
Cc1nn(CCC#N)c2c1P(=S)(N1CCCC1)OC(c1ccc(F)cc1)=N2 (stereo not drawn)	6	44	43*	6	2	37	33*
SMILES	NALP1 yeast inh	tim23-1 inh	tim10-1 inh	NLRP3 yeast inh	V-ATPase pHluor	TIM10 inh	tim10-1 conf	others
Cc1oc2ccc(OC(=O)N(C)C)cc2c1C(=O)OC(C)C	37	36	42*	21	13	34	24
C[C@]12N[C@H](Cc3ccccc31)c1ccccc12	.	-13	-8	-2	0	11	.
CC1(C)C(C(=O)N2CCN(c3ccc(Cl)cc3)CC2)C1(C)C	17	24	21	23	2	11	.
O=[N+]([O-])c1ccc(Cl)c([N+](=O)[O-])c1	.	44	45*	46	3	26	39*
CCOC(=O)C1(CCc2ccccc2)CCN(C(C)CSC)CC1 (stereo not drawn)	.	.	.	.	-3	.	.
O=C(c1cccnc1)N1Cc2ccccc2-n2nncc2C1	.	.	.	.	-1	.	.
Cc1cc(/C=C2\C(=O)NC(=O)N(c3ccc(Cl)cc3)C2=O)c(C)n1-c1sc2c(c1C#N)CCCC2	16	31	41*	-7	0	15	14
Cc1ccc(-c2cc(-c3ccc(C)cc3)[n+](-c3ccc(C(=O)O)cc3)c(-c3ccc(C)cc3)c2)cc1	.	1	5	13	-1	-2	.
O=C(c1ccc2c(c1)N(Cc1ccccc1)CCS2)N1CCC2(CC1)OCCO2	-2	44	42*	9	-5	7	21
O=C1CC(N2CC=C(c3ccccc3)CC2)C(=O)N1c1ccc(F)cc1 (stereo not drawn)	34	38	43*	17	3	29	42*
Cc1nc2c(-c3ccc(F)cc3)c(C)nn2c(C)c1CCC(=O)N1CCC2(CC1)OCCO2	16	8	40*	6	-5	13	26
CC1CCC2[C@@H](C)C(=O)OC3O[C@]4(C)CCC1C32OO4 (stereo partly drawn)	.	21	21	-13	1	18	.
O=C(CN1CCOCC1)Nc1ccc(Br)cc1C(=O)c1ccccc1	31	34	40*	10	0	35	17
CC(C)CNC(=O)c1c(N)n(Cc2ccc3c(c2)OCO3)c2nc3ccccc3nc12	14	39	43*	1	-4	27	25
Cc1c(CCN)ccc2c1[nH]c1ccccc12	20	26	41*	19	-6	19	15

Bioassay records from PubChem.
